A short description of the assay: chemical genetic growth profiling, strain panel (AID 1159580).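 Note: tested at 20 µM; growth read once vehicle control cultures reached saturation at 30 °C; 1 = growth at the plate median or of vehicle wells; lower values mean less growth of the strain.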 As to conditions: growth OD.
Setting [1] is: S. cerevisiae deletion strains, locus YAL040C, strain CLN3, hits give low values.
Setting [2] is: S. cerevisiae deletion strains, locus YDR150W, strain NUM1, hits give low values.
Where [3] appears, read: S. cerevisiae deletion strains, locus YDR363W, strain ESC2, hits give low values.
Setting [4] is: S. cerevisiae deletion strains, locus YER002W, strain NOP16, hits give low values.
Setting [5] is: S. cerevisiae deletion strains, locus YMR307W, strain GAS1, hits give low values.
The mark [6] stands for this setting: S. cerevisiae deletion strains, locus YNL153C, strain GIM3, hits give low values.
The mark [7] stands for this setting: S. cerevisiae deletion strains, locus YNL175C, strain NOP13, hits give low values.
The mark [8] stands for this setting: S. cerevisiae deletion strains, locus YNL197C, strain WHI3, hits give low values.
[9] abbreviates: S. cerevisiae deletion strains, locus YNL224C, strain SQS1, hits give low values.
Setting [10] is: S. cerevisiae deletion strains, locus YNL322C, strain KRE1, hits give low values.
[11] abbreviates: S. cerevisiae deletion strains, locus YOR083W, strain WHI5 (second series), hits give low values.
Where [12] appears, read: S. cerevisiae deletion strains, locus YPL241C, strain CIN2, hits give low values.
Where [13] appears, read: S. cerevisiae deletion strains, locus YCL061C, strain MRC1 (second series), hits give low values.
The mark [14] stands for this setting: S. cerevisiae deletion strains, locus YGR078C, strain PAC10, hits give low values.
[15] abbreviates: S. cerevisiae deletion strains, locus YMR263W, strain SAP30, hits give low values.
Where [16] appears, read: S. cerevisiae deletion strains, locus YPL055C, strain LGE1, hits give low values.
Setting [17] is: S. cerevisiae deletion strains, locus YGR229C, strain SMI1, hits give low values.
Setting [18] is: S. cerevisiae deletion strains, locus YJR075W, strain HOC1, hits give low values.
Where [19] appears, read: S. cerevisiae deletion strains, locus YAL013W, strain DEP1, hits give low values.
Where [20] appears, read: S. cerevisiae deletion strains, locus YBR229C, strain ROT2, hits give low values.
The mark [21] stands for this setting: S. cerevisiae deletion strains, locus YDL101C, strain DUN1, hits give low values.
The mark [22] stands for this setting: S. cerevisiae deletion strains, locus YDL134C, strain PPH21, hits give low values.
Setting [23] is: S. cerevisiae deletion strains, locus YEL061C, strain CIN8, hits give low values.
The mark [24] stands for this setting: S. cerevisiae deletion strains, locus YHR030C, strain SLT2, hits give low values.
[25] abbreviates: S. cerevisiae deletion strains, locus YHR087W, strain rtc3, hits give low values.
Where [26] appears, read: S. cerevisiae deletion strains, locus YJR043C, strain POL32, hits give low values.
[27] abbreviates: S. cerevisiae deletion strains, locus YKL190W, strain CNB1, hits give low values.
The mark [28] stands for this setting: S. cerevisiae deletion strains, locus YLR039C, strain RIC1, hits give low values.
The mark [29] stands for this setting: S. cerevisiae deletion strains, locus YLR058C, strain SHM2 (second series), hits give low values.
Setting [30] is: S. cerevisiae deletion strains, locus YLR085C, strain ARP6, hits give low values.
Setting [31] is: S. cerevisiae deletion strains, locus YLR262C, strain YPT6, hits give low values.
Setting [32] is: S. cerevisiae deletion strains, locus YML094W, strain GIM5, hits give low values.
Where [33] appears, read: S. cerevisiae deletion strains, locus YMR219W, strain ESC1, hits give low values.
Setting [34] is: S. cerevisiae deletion strains, locus YNL298W, strain CLA4 (second series), hits give low values.
Where [35] appears, read: S. cerevisiae deletion strains, locus YNR030W, strain Alg12, hits give low values.
[36] abbreviates: S. cerevisiae deletion strains, locus YOL006C, strain TOP1, hits give low values.
Where [37] appears, read: S. cerevisiae deletion strains, locus YPR135W, strain CTF4, hits give low values.
Setting [38] is: S. cerevisiae deletion strains, locus YNL128W, strain TEP1, hits give low values.

Screen size: about 5,500 compounds; about 2,000 (36%) were called active. Not shown: some 18% with an inconclusive outcome. Some of the results follow. Values without a mark were called inactive. Cut-off read from the data, not from the text of the source: active = normalized growth mostly below about 0.91 (no sharp cut-off); inconclusive = no clear call, values can overlap the other calls; inactive = mostly above about 0.92.

As to `CC[C@H](NC(=O)c1c(C)c(-c2ccccc2)nc2ccccc12)c1ccccc1`, the normalized growth under setting [1] was 1.03; the normalized growth under setting [2] is 0.987; the normalized growth under setting [3] was 1.04; the normalized growth under setting [4] was 1.02; the normalized growth under setting [5] is 1.06; the normalized growth under setting [6] was 0.979. Also, the normalized growth was 1.03 under setting [7]; 1.04 under setting [8]; 1 under setting [9]; 0.995 under setting [10]; 1.07 under setting [11]; 0.987 under setting [12].

Regarding `CCCCCCCCCC(=O)NC(CN1CCOCC1)[C@H](O)c1ccccc1` (stereo partly drawn), the normalized growth by setting is: under setting [1], 0.989; under setting [13], 0.987; under setting [2], 0.977; under setting [3], 0.942; under setting [4], 0.963; under setting [14], 0.97. The normalized growth under setting [15] is 1; the normalized growth under setting [6] is 0.941; the normalized growth under setting [7] was 0.962; the normalized growth under setting [8] is 0.944; the normalized growth under setting [9] is 0.978; the normalized growth under setting [11] is 0.971. Also, the normalized growth under setting [16] is 0.957.

As for `CCCCCCCCCC[Si](C)(C)CCC(=O)NC(Cc1ccc(C)cc1)c1ccccc1` (stereo not drawn), the normalized growth is, setting by setting: under setting [1], 1.03; under setting [3], 0.974; under setting [4], 1.11 [resistant] (active); under setting [15], 0.998; under setting [5], 1.01; under setting [7], 1.05. The normalized growth under setting [9] was 1.17 [resistant] (active) and the normalized growth under setting [16] was 1.

In the case of `N#CC(C#N)=C(N)/C(C#N)=C/c1ccc(O)cc1`, the normalized growth reads like this: under setting [1], 0.962; under setting [13], 0.998; under setting [3], 0.999; under setting [4], 1; under setting [14], 1; under setting [17], 1.04. The normalized growth by setting is: under setting [18], 0.957; under setting [15], 1; under setting [5], 1; under setting [7], 0.999; under setting [8], 0.989; under setting [9], 1. The normalized growth runs as follows: under setting [10], 0.99; under setting [11], 1.01; under setting [16], 1.

Consider `N#C/C(=C\c1ccc(O)c(O)c1)C(=O)NCc1ccccc1`, for which the normalized growth under setting [19] is 0.997; the normalized growth under setting [1] is 0.984; the normalized growth under setting [13] was 1; the normalized growth under setting [2] was 1; the normalized growth under setting [3] is 1; the normalized growth under setting [4] is 1.01. The normalized growth reads like this: under setting [14], 1.01; under setting [18], 0.992; under setting [15], 1.01; under setting [5], 1; under setting [6], 1.02; under setting [7], 1.01. Also, the normalized growth under setting [8] is 1.02, the normalized growth under setting [9] is 0.999, the normalized growth under setting [11] was 1.03 and the normalized growth under setting [12] was 1.

Regarding `CCOC(=O)/C(C#N)=C/c1ccc(Br)cc1`, the normalized growth was 0.971 under setting [19]; 0.805 (active) under setting [20]; 0.875 (active) under setting [21]; 0.972 under setting [22]; 0.893 under setting [2]; 0.754 (active) under setting [23]. Further, the normalized growth is 0.903 (active) under setting [14]; 0.258 (active) under setting [24]; 0.821 (active) under setting [25]; 0.846 (active) (S. cerevisiae deletion strains, locus YJL187C, strain SWE1, hits give low values); 0.851 (active) under setting [26]; 0.828 (active) under setting [18]. Also, the normalized growth is, setting by setting: under setting [27], 0.804 (active); under setting [28], 0.646 (active); under setting [29], 0.977; under setting [30], 0.375 (active); under setting [31], 0.72 (active); under setting [32], 0.828 (active). Further, the normalized growth reads like this: under setting [33], 0.926 (active); under setting [15], 0.913; under setting [6], 0.836 (active); under setting [34], 0.717 (active); under setting [10], 0.967; under setting [35], 0.765 (active). The normalized growth reads like this: under setting [36], 0.593 (active); under setting [16], 0.865; under setting [12], 0.717 (active); under setting [37], 0.585 (active); (S. cerevisiae strains, strain wild type, hits give low values) 0.954.

Turning to `O=[N+]([O-])c1ccc(Oc2cccc3cccnc23)cc1`, the normalized growth reads like this: under setting [19], 1.01; under setting [20], 1; under setting [21], 0.942; under setting [22], 0.993; under setting [2], 1; under setting [23], 0.98. In addition, the normalized growth is 0.991 under setting [14]; 0.736 under setting [24]; 1 under setting [25]; 0.98 under setting [26]; 1.02 under setting [18]; 0.805 under setting [28]. Also, the normalized growth reads like this: under setting [29], 1; under setting [30], 0.959; under setting [31], 0.799 (active); under setting [32], 0.991; under setting [33], 0.993; under setting [15], 1. Besides, the normalized growth is, setting by setting: under setting [5], 0.719; under setting [6], 0.848 (active); under setting [34], 0.892; under setting [10], 1; under setting [35], 0.994; under setting [36], 0.872. Also, the normalized growth reads like this: under setting [16], 0.919; under setting [12], 0.854 (active); under setting [37], 0.754.

With `O=[N+]([O-])c1ccc(OCCCOc2ccc([N+](=O)[O-])cc2)cc1`, the normalized growth runs as follows: under setting [19], 1; under setting [20], 0.978; under setting [21], 0.98; under setting [2], 0.988; under setting [23], 0.979; under setting [14], 0.991. Besides, the normalized growth reads like this: under setting [17], 0.995; under setting [24], 0.91; under setting [25], 0.973; under setting [26], 1.01; under setting [18], 0.971; under setting [27], 1. For the same compound, the normalized growth is 0.966 under setting [28]; 0.975 under setting [29]; 0.993 under setting [30]; 0.969 under setting [31]; 0.934 under setting [32]; 0.983 under setting [33]. The normalized growth by setting is: under setting [15], 1.01; under setting [38], 0.996; under setting [6], 0.995; under setting [34], 0.961; under setting [10], 0.99; under setting [35], 0.979. The normalized growth under setting [36] was 0.97, the normalized growth under setting [16] was 1.02, the normalized growth under setting [12] is 0.953 and the normalized growth under setting [37] was 0.932.

Turning to `CNCC(O)c1ccc(O)cc1` (stereo not drawn), the normalized growth was 1.03 under setting [19]; 1.02 under setting [1]; 1 under setting [13]; 1.01 under setting [3]; 1.02 under setting [4]; 1.02 under setting [14]. For the same compound, the normalized growth under setting [18] was 1.01; the normalized growth under setting [15] was 1; the normalized growth under setting [5] was 1.04; the normalized growth under setting [38] was 1.03; the normalized growth under setting [7] is 1.02; the normalized growth under setting [8] was 1.01. Moreover, the normalized growth reads like this: under setting [9], 0.999; under setting [11], 1.02; under setting [12], 1.

The values are drawn from PubChem BioAssay AID1159580 (chemical genetic matrix, 2015).
